# According to PubChem BioAssay (EPA / NIEHS):
# Values joined by “and” are separate entries in the source; they are usually repeats but may differ in a detail not shown here. Equal values may be shown once. Inconclusive results are not listed. Where a structure was tested more than once in an assay, its records may differ in their call. Active and inactive are the calls of the source. How the source made its calls: active means hit-call score of the fitted dose curve at least 0.9, where 1 is the maximum; inconclusive means response in the unintended direction; inactive means score below 0.9.
# Biological target: Nuclear receptor subfamily 1 group I member 2 (Homo sapiens) (UniProt O75469)
# Assay: ATG_PXR_TRANS: Attagene TRANS-FACTORIAL HepG2 Assay for human Pregnane X Receptor (PXR) (AID 2283008)
# Experimental: ATG_TRANS is a cell-based, multiplexed-readout assay that uses HepG2, a human liver cell line, with measurements taken at 24 hours after chemical dosing in a 24-well plate.ATG_PXR_TRANS is one of 30 assay component(s) measured or calculated from the ATG_TRANS assay. It is designed to make measurements of mRNA induction, a form of inducible reporter, as detected with fluorescence intensity signals by Reverse transcription polymerase chain reaction (RT-PCR) and Capillary electrophoresis technology.Data from the assay component ATG_PXR_TRANS was analyzed into 1 assay endpoint. This assay endpoint, ATG_PXR_TRANS, was analyzed in the positive analysis fitting direction relative to DMSO as the negative control and baseline of activity. Using a type of inducible reporter, measures of mRNA for gain-of-signal activity can be used to understand the reporter gene at the transcription factor-level as they relate to the gene NR1I2. Furthermore, this assay endpoint can be referred to as a primary readout, because this assay has produced multiple assay endpoints where this one serves a reporter gene function. To generalize the intended target to other relatable targets, this assay endpoint is annotated to the nuclear receptor intended target family, where the subfamily is non-steroidal.
# Human liver HepG2 cells are transiently transfected with multiple reporter transcription units (MRTUs) in 6-well plates using FuGene 6 reagent (Roche; 3 ml FuGene/1 mg DNA). The MRTU constructs are regulated by a cis-regulating element (promoter). […] A major difference between the CIS and TRANS system is that in CIS activities of endogenous TFs are measured, whereas the TRANS assay evaluates changes in activities of exogenous, chimeric NR-Gal4 proteins. […] At the end of 24 hour incubation, total RNA was isolated using TriZol reagent (Invitrogen). The isolated RNA is then reverse-transcribed using oligo(dT) primer and Mo-MLV reverse transcriptase (Invitrogen) with DNAse I (Ambion) treatment for 30 min. The one-tenth of the produced cDNA was amplified by PCR using Taq DNA polymerase (Invitrogen) and two reporter sequence-specific primers. The PCR products were fluorescently labeled by primer extension with 6-arboxyfluorescein (6-FAM) 5'-labeled reporter sequence-specific primer (2 min at 95 C, 20 s at 68 C and 10 min at 72 C) and these products were digested with 5U of HpaI (New England Biolabs) for 2h at 37 C. The fragments were purified using Qiaquick PCR columns (Qiagen), analyzed on an ABI 3130xL genetic analyzer (Applied Biosystems) with peak positions identified by using a set of X-rhodamine (ROX)-labeled MapMarker1000 molecular weight standards (BioVentures). The raw capillary electrophoresis data was processed using Attagraph software (Attagene).
# Nuclear receptor subfamily 1 group I member 2 (Homo sapiens), sequence (O75469 whole entry, looked up): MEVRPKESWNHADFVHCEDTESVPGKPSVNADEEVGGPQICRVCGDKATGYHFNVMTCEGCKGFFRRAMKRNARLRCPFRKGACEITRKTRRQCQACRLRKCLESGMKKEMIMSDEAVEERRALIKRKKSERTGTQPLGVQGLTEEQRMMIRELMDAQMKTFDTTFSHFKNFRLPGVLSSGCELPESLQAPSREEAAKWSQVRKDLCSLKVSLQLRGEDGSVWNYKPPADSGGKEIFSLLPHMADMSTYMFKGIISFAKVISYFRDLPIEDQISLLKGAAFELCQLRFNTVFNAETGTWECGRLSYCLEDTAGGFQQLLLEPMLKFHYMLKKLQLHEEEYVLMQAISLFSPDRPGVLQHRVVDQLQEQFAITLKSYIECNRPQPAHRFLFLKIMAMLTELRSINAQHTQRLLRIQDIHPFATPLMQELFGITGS
Structure (SMILES),outcome,AC50
CCOC(=O)C(C)Oc1ccc(Oc2cnc3cc(Cl)ccc3n2)cc1 (stereo not given),inactive,
CC(C)(c1ccc(O)cc1)c1ccc(O)cc1,inactive,
CCC(C)OC(=O)N1CCCCC1CCO (stereo not given),inactive,9.99 µM (active)
COC(=O)c1c(Cl)nn(C)c1S(=O)(=O)NC(=O)Nc1nc(OC)cc(OC)n1,inactive,
COC(=O)c1ccccc1C(=O)O,inactive,
CCCCC(CC)COC(=O)c1ccccc1C(=O)O (stereo not given),inactive,
CC(=O)S[C@@H]1CC2=CC(=O)CC[C@]2(C)[C@H]2CC[C@@]3(C)[C@@H](CC[C@@]34CCC(=O)O4)[C@H]12,inactive,
CCOC(=O)COc1cc(-n2ncc(C(F)(F)F)c(C)c2=O)c(F)cc1Cl,inactive,
CN(C)C(=O)Nc1ccc(Cl)c(Cl)c1,inactive,6.84 µM (active)
N[C@@H](Cc1cc(I)c(Oc2ccc(O)c(I)c2)c(I)c1)C(=O)O,inactive,30.5 µM (active) and 26.8 µM (active) and 6.08 µM (active)
C=CCOC(Cn1ccnc1)c1ccc(Cl)cc1Cl (stereo not given),inactive,
O=C(Nc1ccc([N+](=O)[O-])cc1Cl)c1cc(Cl)ccc1O,inactive,
CCCCCOC(=O)COc1cc(N2C(=O)C3=C(CCCC3)C2=O)c(F)cc1Cl,inactive,
Oc1ccc(C(c2ccc(O)cc2)C(Cl)(Cl)Cl)cc1,inactive,
COCCO,inactive,
CCCCC(CC)CN1C(=O)C2C3C=CC(C3)C2C1=O (stereo not given),,14.6 µM (active)
Cc1nn(C)c(Oc2ccccc2)c1C=NOCc1ccc(C(=O)OC(C)(C)C)cc1,inactive,

Structure (SMILES),outcome,AC50
CCOC(=O)C(C)Oc1ccc(Oc2nc3ccc(Cl)cc3o2)cc1 (stereo not given),inactive,
CCOC(=O)c1ccc(O)cc1,inactive,
CCNc1nc(N)nc(Cl)n1,inactive,
O=C(c1ccccc1)C1CCCCC1,inactive,29.1 µM (active) and 8.99 µM (active) and 19.7 µM (active)
CC1(C)C(C=C(Cl)Cl)C1C(=O)OCc1cccc(Oc2ccccc2)c1 (stereo not given),,20.2 µM (active)
CC(=O)[C@H]1CC[C@H]2[C@@H]3CCC4=CC(=O)CC[C@]4(C)[C@H]3CC[C@]12C,,2.54 µM (active) [middle of 4 runs]
C[C@]12CC[C@@H]3c4ccc(O)cc4C[C@@H](CCCCCCCCCS(=O)CCCC(F)(F)C(F)(F)F)[C@H]3[C@@H]1CC[C@@H]2O (stereo not given in full),,494 nM (active) [middle of 4 runs]
S=C(S)NCCNC(=S)S.[Mn+2].[S-]C([S-])=NCCN=C([S-])[S-].[Zn+2],inactive,12 µM (active) and 18.7 µM (active)
CCCOC(=O)c1ccc(C(=O)OCCC)nc1,inactive,
COc1nc(C)nc(NC(=O)NS(=O)(=O)c2ccccc2OCCCl)n1,inactive,40 µM (active)
CCCCCCC(C)OC(=O)COc1nc(F)c(Cl)c(N)c1Cl (stereo not given),inactive,
OB(O)O,inactive,
COC(=O)CSc1cc(N=c2sc(=O)n3n2CCCC3)c(F)cc1Cl,inactive,
C#C[C@]1(O)CC[C@H]2[C@@H]3CCC4=CC(=O)CC[C@@H]4[C@H]3CC[C@@]21CC,inactive,9.53 µM (active)
CCCN(CCC)c1c([N+](=O)[O-])cc(C(F)(F)F)c(N)c1[N+](=O)[O-],,3.98 µM (active)
CCOC(=O)NCCOc1ccc(Oc2ccccc2)cc1,inactive,
